# Assay results: publication PMC4336329 (PLoS ONE, 2015)
# Out of some 310,000 compounds screened, about 14,000 (4.5%) showed an effect of 50% or more. The effect is printed as a negative number. The entries come from a sample that favours strong results as a whole.
# Target: human ether-à-go-go-related gene (hERG) potassium channel (human, UniProt Q12809)
# Experiment: primary screen, population patch clamp on CHO cells stably expressing hERG; higher = less effect of the substance
# 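Also: peak tail current of the secondary pulse compared with the same well before compound.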
# Sequence of human ether-à-go-go-related gene (hERG) potassium channel (Q12809 whole entry, looked up): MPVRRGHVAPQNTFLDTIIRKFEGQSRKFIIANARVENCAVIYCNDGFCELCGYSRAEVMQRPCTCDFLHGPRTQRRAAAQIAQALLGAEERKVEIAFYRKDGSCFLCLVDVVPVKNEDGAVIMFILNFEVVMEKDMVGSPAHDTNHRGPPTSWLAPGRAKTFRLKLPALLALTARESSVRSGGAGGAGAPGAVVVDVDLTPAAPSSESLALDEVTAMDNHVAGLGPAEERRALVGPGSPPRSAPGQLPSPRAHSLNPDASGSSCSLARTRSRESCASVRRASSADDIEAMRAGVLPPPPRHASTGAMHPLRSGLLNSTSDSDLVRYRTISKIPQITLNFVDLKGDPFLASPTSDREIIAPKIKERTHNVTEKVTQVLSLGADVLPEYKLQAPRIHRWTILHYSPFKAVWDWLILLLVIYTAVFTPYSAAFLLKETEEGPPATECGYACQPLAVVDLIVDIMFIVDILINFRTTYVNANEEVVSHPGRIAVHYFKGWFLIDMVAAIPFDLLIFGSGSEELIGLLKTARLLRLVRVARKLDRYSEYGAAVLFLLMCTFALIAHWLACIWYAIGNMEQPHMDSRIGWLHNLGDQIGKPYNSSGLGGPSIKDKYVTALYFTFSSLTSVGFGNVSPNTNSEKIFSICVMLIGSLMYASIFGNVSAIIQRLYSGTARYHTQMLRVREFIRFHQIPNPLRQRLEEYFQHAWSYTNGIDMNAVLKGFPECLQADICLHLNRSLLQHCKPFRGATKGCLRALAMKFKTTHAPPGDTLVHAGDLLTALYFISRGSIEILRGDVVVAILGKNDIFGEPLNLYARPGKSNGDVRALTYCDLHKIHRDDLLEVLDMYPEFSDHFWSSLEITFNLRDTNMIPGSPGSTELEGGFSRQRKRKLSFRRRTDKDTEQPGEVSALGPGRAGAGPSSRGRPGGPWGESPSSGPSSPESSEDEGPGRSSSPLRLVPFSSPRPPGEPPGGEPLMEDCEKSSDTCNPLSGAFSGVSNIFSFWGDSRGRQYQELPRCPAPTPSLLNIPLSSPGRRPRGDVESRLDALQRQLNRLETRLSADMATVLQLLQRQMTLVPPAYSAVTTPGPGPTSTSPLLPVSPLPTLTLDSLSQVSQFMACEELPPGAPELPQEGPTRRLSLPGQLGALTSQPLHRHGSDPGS
row,Compound,"hERG current change (%, negative = inhibition) at 10uM [%]"
1,CN(CC(=O)Nc1ccc(F)cc1)C(=O)c1cc(-c2ccco2)nc2ccccc12,-32.5
2,COc1ccc2cnn(-c3ccc(OC(F)(F)Cl)cc3)c(=O)c2c1OC,6.28
3,COc1ccc(C2C(C(=O)c3cccs3)=C(O)C(=O)N2c2nnc(C)s2)cc1OC (stereo not shown),1.32
4,CN1CCN(C(=O)CCCOc2ccc(Cl)cc2Cl)CC1,-61.6
5,CC(C)c1ccc(NC2CCCN(C(=O)CCN3CCOCC3)C2)cc1 (stereo not shown),0.518
6,O=C(NCc1ccco1)/C(=C/c1ccco1)NC(=O)c1ccccc1,4.34
7,Oc1c(Br)cc(C2N=C(c3ccccc3Cl)NO2)cc1Br (stereo not shown),-2.5
8,CCNC(=S)N1CCN(C(=O)c2ccco2)CC1,5.8
9,CC(C)CCNC(=O)c1cc([N+](=O)[O-])ccc1N1CCOCC1,-17.1
10,Cc1ccc(-c2nnc3n2N=C(c2ccccc2)CS3)cc1,3.15
11,O=C(O)CSc1nc(SCc2ccccc2Cl)nc2c1CCCC2,15.4
12,O=C(COC(=O)Cc1cn2ccsc2n1)Nc1nc2ccccc2s1,8.88
13,CCN(CC(=O)NCc1ccc(Cl)cc1)C(=O)CSc1ccccc1F,-19.3
14,CC1CCN(S(=O)(=O)c2ccc3[nH]c(=O)[nH]c3c2)CC1,-3.58
15,CC(=O)N1CCN(c2ccc(S(C)(=O)=O)cc2[N+](=O)[O-])CC1,-12.7
16,CN(Cc1ccccc1)C(=O)C1CCN(S(C)(=O)=O)CC1,16.1
17,COc1cccc(NC(=O)CSc2nc3ccccc3c(=O)n2CCCC(=O)NCC2CCCO2)c1 (stereo not shown),-70.3
18,CN(C)S(=O)(=O)N(CC(=O)NCc1ccccc1)c1ccccc1,1.87
19,S=C(Nc1ccc(Br)cc1Cl)NC1CCN(Cc2ccccc2)CC1,-2.37
20,O=C(Nc1c2c(nn1-c1ccccc1)CS(=O)C2)c1ccco1 (stereo not shown),7.5
21,CCOc1ccc(NC(=S)N2CCN(S(=O)(=O)c3ccccc3)CC2)cc1,-31.6
22,C=CCOc1cccc(C2NC(=O)c3ccccc3O2)c1 (stereo not shown),21.4

row,Compound,"hERG current change (%, negative = inhibition) at 10uM [%]"
1,Cc1[nH]n(-c2ccccc2)c(=O)c1N=Nc1ccc(C(=O)O)cc1,25.7
2,Cc1cccc(NC(=O)CN2C(=O)N/C(=C\c3ccc(-c4cccc(C(=O)O)c4)o3)C2=O)c1,19.3
3,COc1ccccc1N1CCN(CCCNC(=O)Nc2ccccc2)CC1,-59.8
4,CC(C)C[C@@H](COc1ccccc1)N1CCN(CCc2ccccc2)CCC1=O,-77.5
5,COC(=O)Oc1ccc(/C=C/C(=O)OC(C)C)cc1OC(=O)OC,1.69
6,CCC1C(=O)NCCN1C(=O)c1ccc2nc(Cc3cccc(Cl)c3)oc2c1 (stereo not shown),-18.6
7,CN(C)S(=O)(=O)c1cccc(C(=O)NCC2(N3CCOCC3)CCCCC2)c1,-13.4
8,Cn1nnnc1SCC(=O)N1CCN(c2ccc(Cl)cc2)CC1,-51.2
9,O=C1c2ccccc2C(=O)N1CCC(c1ccc(F)cc1)c1ccco1 (stereo not shown),-6.1
10,OC1CCC(Nc2ncnc3sccc23)CC1 (stereo not shown),13.2
11,Cc1ccccc1/C=N/n1c(-c2ccccn2)n[nH]c1=S,14.7
12,CCCCN(CC)CCNC(=O)c1cc2c(-c3ccc(Cl)cc3)nn(C)c2s1,-74.8
13,COc1cccc(/C=N/NC(=O)CCNc2n[nH]c(=O)[nH]c2=O)c1OC,15.9
14,Cc1ccc2cc(C#N)c(N3CCN(C(=O)c4cccs4)CC3)nc2c1,-34.2
15,CCOc1nc(NCCN2CCOCC2)nc(Nc2ccc([N+](=O)[O-])cc2)n1,-93.1
16,COC(OC)c1ccc(C#N)c(SCc2ccccc2)n1,4.03
17,O=C(CN1CCN(Cc2ccc(F)cc2Cl)CC1)NCc1ccccc1,-23.2
18,C=CCn1c(SCc2ccc(C(=O)O)cc2)nc2sc(C)c(C)c2c1=O,-4.36
19,O=C(c1ccc(Cl)cc1)N1CCC(O)(CSc2ccccc2)CC1,-38.1
20,CCCCC1=CC2=CC(=O)C(C)(OC(=O)CC)C(=O)C2=CN1CCOC (stereo not shown),-5.6
21,COCCN(CC(=O)Nc1cccc(C)c1C)C(=O)c1cc(-c2cccs2)nn1-c1ccccc1,1.14
